# Of roughly 8,800 targets only a part is listed; those with a hit were picked by preference. About 0.5% of all pairs of compound and target were hits. Unmarked numbers belong to inactive results.
# What was measured:
# Assay in all cases: log2 fold change, soluble protein after heating vs DMSO (PISA); higher = thermal stabilisation; K562 lysate, 10 uM; active = over 0.2 and 3.5 SD of the protein, either way, in both replicates (recomputed)
# [1] = compound: NCC(=O)Nc1ccc(-n2nc(C(F)(F)F)cc2-c2ccc3c(ccc4ccccc43)c2)cc1
# How it was run: (§1)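 Pellets of K562 cells were dounce-homogenised in PBS pH 7.4 with 1 mM MgCl2, and the crude extract was held at 1 mg/mL protein for a 30 min treatment with 10 μM compound. Aliquots were heated for 3 min over 48°C-58°C and pooled before NP-40 was added to 0.5% at 4°C. The supernatant from 21,000xg for 90 min was quantified by TMTpro 16plex LC-MS/MS with channel sums equalised. Values are reported from duplicates as log-two fold change in thermal stability relative to solvent controls.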
# vorinostat = compound: O=C(CCCCCCC(=O)Nc1ccccc1)NO [vorinostat]
# How it was run: as §1
# silmitasertib = compound: O=C(O)c1ccc2c(c1)nc(Nc1cccc(Cl)c1)c1ccncc12 [silmitasertib]
# How it was run: as §1
# [2] = compound: O=C1NC(=O)C(c2cnc3ccccn23)=C1c1cn2c3c(cc(F)cc13)CN(C(=O)N1CCCCC1)CC2
# How it was run: as §1
# entospletinib = compound: c1cn2cc(-c3ccc4cn[nH]c4c3)nc(Nc3ccc(N4CCOCC4)cc3)c2n1 [entospletinib]
# How it was run: as §1
# UniProt Q96MX0, sequence (Q96MX0 whole entry, looked up): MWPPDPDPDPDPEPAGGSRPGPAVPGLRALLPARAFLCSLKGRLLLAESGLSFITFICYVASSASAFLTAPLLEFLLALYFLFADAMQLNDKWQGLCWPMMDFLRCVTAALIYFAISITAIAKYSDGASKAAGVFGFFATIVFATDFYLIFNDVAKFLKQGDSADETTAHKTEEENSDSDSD
# UniProt P39880, sequence (P39880 whole entry, looked up): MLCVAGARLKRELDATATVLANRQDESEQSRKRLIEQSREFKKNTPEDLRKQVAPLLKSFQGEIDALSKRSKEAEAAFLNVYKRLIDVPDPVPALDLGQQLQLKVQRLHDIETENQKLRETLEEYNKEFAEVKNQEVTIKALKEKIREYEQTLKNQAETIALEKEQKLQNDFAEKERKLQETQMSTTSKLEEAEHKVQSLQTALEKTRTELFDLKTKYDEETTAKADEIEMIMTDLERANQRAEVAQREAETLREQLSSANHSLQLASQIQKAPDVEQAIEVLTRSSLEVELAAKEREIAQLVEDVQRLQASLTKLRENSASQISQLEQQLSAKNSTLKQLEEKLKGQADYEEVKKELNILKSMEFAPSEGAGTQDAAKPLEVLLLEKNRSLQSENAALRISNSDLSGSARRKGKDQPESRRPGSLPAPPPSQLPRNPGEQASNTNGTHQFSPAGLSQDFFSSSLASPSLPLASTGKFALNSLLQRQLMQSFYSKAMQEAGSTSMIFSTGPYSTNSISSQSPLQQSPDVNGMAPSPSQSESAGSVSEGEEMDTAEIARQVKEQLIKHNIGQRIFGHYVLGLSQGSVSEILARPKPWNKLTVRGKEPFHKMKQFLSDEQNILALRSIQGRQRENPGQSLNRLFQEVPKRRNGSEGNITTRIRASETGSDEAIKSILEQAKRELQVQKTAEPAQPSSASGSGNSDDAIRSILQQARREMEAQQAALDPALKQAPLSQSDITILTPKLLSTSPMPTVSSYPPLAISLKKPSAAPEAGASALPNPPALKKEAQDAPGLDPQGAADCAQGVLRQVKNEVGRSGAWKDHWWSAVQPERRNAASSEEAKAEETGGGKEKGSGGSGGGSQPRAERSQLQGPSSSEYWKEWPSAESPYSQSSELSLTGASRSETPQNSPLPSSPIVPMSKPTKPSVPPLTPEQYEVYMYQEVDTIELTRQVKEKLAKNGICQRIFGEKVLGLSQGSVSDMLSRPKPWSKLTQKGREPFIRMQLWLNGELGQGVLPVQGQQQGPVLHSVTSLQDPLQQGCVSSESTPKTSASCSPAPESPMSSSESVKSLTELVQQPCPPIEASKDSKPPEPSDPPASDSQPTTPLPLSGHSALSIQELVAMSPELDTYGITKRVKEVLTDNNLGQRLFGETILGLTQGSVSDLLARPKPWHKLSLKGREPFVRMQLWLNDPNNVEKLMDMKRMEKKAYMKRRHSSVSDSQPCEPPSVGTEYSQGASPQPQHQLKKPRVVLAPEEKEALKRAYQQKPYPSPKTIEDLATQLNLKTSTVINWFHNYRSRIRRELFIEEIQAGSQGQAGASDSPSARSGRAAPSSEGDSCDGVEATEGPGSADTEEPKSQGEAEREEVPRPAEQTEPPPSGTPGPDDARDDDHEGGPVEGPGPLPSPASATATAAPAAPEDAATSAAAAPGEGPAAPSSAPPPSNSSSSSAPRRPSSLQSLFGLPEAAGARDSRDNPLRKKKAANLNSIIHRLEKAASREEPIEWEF
# UniProt P83436, sequence (P83436 whole entry, looked up): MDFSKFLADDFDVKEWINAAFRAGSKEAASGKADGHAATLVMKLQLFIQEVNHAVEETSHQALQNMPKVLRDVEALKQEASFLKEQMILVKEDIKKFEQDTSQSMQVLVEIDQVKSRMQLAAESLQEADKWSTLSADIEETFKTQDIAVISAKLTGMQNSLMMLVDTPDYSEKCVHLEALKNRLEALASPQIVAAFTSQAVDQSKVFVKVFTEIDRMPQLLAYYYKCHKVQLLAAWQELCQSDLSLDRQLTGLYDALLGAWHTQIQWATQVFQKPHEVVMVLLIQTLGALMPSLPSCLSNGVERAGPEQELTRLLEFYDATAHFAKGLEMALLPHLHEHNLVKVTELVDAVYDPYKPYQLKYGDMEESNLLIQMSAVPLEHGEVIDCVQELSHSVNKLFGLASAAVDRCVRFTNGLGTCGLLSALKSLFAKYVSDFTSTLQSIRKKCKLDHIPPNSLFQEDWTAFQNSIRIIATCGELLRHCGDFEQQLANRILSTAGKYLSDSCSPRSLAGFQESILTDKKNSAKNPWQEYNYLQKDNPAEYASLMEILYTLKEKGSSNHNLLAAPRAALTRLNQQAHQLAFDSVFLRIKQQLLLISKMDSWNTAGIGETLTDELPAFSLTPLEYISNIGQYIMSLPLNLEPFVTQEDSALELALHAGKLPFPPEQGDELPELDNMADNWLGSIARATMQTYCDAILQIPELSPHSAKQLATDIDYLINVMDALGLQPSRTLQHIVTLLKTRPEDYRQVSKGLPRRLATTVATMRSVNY
# UniProt O14757, sequence (O14757 whole entry, looked up): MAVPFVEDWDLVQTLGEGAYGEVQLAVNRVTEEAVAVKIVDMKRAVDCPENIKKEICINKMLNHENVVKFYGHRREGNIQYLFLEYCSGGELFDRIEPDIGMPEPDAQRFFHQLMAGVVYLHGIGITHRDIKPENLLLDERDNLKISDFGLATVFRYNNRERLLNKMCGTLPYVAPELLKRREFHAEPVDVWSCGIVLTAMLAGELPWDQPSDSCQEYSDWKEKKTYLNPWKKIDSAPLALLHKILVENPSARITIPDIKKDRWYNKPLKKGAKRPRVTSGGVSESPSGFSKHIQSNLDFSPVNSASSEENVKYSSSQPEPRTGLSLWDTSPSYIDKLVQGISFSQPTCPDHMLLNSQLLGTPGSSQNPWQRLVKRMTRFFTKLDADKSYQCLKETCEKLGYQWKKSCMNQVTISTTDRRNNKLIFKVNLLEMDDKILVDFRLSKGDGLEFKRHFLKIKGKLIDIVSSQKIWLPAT
# UniProt Q15398, sequence (Q15398 whole entry, looked up): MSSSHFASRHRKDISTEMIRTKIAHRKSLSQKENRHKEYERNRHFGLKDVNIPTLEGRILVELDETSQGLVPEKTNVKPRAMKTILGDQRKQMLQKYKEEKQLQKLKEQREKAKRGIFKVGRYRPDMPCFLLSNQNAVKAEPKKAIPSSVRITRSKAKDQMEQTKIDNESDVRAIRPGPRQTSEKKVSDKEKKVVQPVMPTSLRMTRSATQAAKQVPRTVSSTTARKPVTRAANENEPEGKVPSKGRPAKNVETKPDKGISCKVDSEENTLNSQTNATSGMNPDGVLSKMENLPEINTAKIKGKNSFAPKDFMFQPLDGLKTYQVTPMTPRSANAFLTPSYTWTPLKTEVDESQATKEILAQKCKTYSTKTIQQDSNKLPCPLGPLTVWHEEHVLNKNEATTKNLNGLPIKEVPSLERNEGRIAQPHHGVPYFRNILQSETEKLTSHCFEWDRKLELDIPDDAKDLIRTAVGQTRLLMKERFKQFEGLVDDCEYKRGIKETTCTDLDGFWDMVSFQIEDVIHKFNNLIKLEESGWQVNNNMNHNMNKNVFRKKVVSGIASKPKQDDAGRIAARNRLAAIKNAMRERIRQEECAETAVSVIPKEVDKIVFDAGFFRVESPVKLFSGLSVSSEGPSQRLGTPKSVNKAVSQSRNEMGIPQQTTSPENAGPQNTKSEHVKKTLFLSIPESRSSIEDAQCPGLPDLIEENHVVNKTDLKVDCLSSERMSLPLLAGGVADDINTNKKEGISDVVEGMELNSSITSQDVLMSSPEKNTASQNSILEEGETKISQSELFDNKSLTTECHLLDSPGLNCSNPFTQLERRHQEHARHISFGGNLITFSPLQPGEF
# UniProt Q9P0U4, sequence (Q9P0U4 whole entry, looked up): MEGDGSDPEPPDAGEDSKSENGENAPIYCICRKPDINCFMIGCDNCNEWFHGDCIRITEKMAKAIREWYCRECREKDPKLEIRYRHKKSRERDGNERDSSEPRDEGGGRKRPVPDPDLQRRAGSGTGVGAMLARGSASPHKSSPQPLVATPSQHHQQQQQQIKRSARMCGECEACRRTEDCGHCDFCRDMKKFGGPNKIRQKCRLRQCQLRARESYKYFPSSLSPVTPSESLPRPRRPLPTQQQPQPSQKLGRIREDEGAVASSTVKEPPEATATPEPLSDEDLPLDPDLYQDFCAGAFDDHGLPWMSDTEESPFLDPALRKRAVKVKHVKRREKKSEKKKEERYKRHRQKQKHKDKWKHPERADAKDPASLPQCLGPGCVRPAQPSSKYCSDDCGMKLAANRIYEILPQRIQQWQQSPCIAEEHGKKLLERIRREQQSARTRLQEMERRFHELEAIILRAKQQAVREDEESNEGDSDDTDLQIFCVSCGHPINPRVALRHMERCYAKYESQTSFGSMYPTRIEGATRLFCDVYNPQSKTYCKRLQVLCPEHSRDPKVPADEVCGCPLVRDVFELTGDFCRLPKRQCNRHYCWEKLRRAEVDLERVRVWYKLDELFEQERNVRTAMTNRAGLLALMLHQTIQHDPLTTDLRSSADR
# UniProt O60762, sequence (O60762 whole entry, looked up): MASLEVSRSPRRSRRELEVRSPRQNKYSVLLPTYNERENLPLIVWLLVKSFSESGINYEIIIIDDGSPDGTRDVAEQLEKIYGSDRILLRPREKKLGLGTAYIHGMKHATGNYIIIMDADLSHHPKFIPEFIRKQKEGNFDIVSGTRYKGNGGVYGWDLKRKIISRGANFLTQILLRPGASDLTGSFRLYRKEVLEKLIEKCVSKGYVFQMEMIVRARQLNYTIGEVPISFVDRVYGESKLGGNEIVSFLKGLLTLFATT
# UniProt Q14019, sequence (Q14019 whole entry, looked up): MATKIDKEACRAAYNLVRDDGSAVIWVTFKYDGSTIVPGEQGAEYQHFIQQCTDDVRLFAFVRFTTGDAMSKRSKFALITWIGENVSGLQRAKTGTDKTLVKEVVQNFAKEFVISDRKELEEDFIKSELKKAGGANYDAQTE
# UniProt Q6P3W2, sequence (Q6P3W2 whole entry, looked up): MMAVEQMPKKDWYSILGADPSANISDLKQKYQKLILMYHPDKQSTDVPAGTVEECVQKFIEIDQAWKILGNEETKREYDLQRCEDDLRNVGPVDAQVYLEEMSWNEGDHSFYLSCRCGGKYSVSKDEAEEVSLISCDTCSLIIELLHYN
Target,log2 fold change [1],log2 fold change (vorinostat),log2 fold change (silmitasertib),log2 fold change [2],log2 fold change (entospletinib)
CUX1 isoform 3 (UniProt P39880),0.008,0.005,0.025,-0.022,-0.014
COG7 (UniProt P83436),-0.013,-0.287 (active),0.06,0.034,0.033
CMBL (UniProt Q96DG6),-0.065,0.09,0.042,0.071,0.037
DPM1 (UniProt O60762),0.05,-0.01,-0.016,-0.011,0.02
DLGAP5 (UniProt Q15398),-0.008,-0.252 (active),-0.002,-0.006,-0.004
CHEK1 (UniProt O14757),0.008,0.086,0.168,-0.014,0.009
COTL1 (UniProt Q14019),-0.03,0.147,0,-0.021,0.023
COG3 (UniProt Q96JB2),0.011,-0.314 (active),0.123,0.06,-0.017
DARS (UniProt P14868),0.003,-0.327 (active),0.056,0.019,0.035
DNA2 (UniProt P51530),-0.059,-0.448 (active),0.127,-0.027,-0.053
CXXC1 isoform 2 (UniProt Q9P0U4),-0.008,-0.18,0.08,0.027,-0.033
CMTM3 (UniProt Q96MX0),0.05,-0.516 (active),-0.004,-0.03,-0.004
CTNND1 isoform 3 (UniProt O60716),-0.017,-0.371 (active),0.034,-0.014,-0.005
DNAJC24 (UniProt Q6P3W2),-0.159,0.053,-0.017,-0.014,-0.046

# From the supplement of paper PMC10849652
